Molecules are shown by their SMILES. Results filed as inconclusive are left out. A number with no mark means an inactive call. Active and inactive are the calls of the source. Unless noted, calls follow the shape of the dose curve; as a rule, active = well fitted curve in the direction sought with a large enough effect in the repeat runs; inconclusive = weak or mixed curves; inactive = no such curve, though single readings can be large; an effect the other way counts as inactive or inconclusive.

The nature of assay [1]: qHTS assay to identify small molecule antagonists of the glucocorticoid receptor (GR) signaling pathway - cell viability counter screen (AID 720693). Also: nearly all actives have a fitted effect of over 55% in size. In general terms: qHTS replaces the single test concentration by a dilution series.
Assay [2] in a line: qHTS assay for identifying genotoxic compounds that show differential cytotoxicity against isogenic chicken DT40 cell lines with known DNA damage response pathways - wild type cell line (AID 743012). Also: nearly all actives have a fitted effect of over 60% in size. Also: potency is read from the fitted curve at half-maximal effect. In a few lines: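 Cells (DT40 wild type, 300/well) are treated with DMSO-dissolved compounds after a ~0.5 h pre-incubation and kept 40 h at 37 C/5% CO2. Viability is then measured by CellTiter-Glo luminescence following 30 min at room temperature.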

Assay [3] can be described thus: qHTS assay for identifying genotoxic compounds that show differential cytotoxicity against isogenic chicken DT40 cell lines with known DNA damage response pathways - Rev3 mutant cell line (AID 743014). Also: nearly all actives have a fitted effect of over 55% in size. Also: potency is read from the fitted curve at half-maximal effect.
Assay [4] can be described thus: qHTS assay for identifying genotoxic compounds that show differential cytotoxicity against isogenic chicken DT40 cell lines with known DNA damage response pathways - Rad54/Ku70 mutant cell line (AID 743015). Also: nearly all actives have a fitted effect of over 60% in size. Also: potency is read from the fitted curve at half-maximal effect.
Assay [5] in a line: qHTS assay to identify small molecule antagonists of the androgen receptor (AR) signaling pathway - cell viability counter screen (AID 743033; also: nearly all actives have a fitted effect of over 45% in size).
In assay [6] the target is Androgen receptor (Homo sapiens) (UniProt P10275). As to the kind of experiment: qHTS assay to identify small molecule antagonists of the androgen receptor (AR) signaling pathway (AID 743035; active = well fitted inhibition curve with a large enough effect in the signal ratio in the repeat runs, not every such curve was filed as active; the % refers to the signal ratio). In a few lines:
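Antagonism is scored as loss of R1881-driven beta-lactamase reporter expression in HEK293 cells carrying the reporter under a UAS element, after 16 h co-treatment at 37C and a 2 h room-temperature FRET substrate read.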

The target is the same in assay [7]. Kind of assay: qHTS assay to identify small molecule agonists of the androgen receptor (AR) signaling pathway (AID 743036; active = well fitted activation curve with a large enough effect in the signal ratio in the repeat runs, with a control signal flat, not every such curve was filed as active; the % refers to the signal ratio). The method in brief: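 Activation was read as beta-lactamase FRET signal from LiveBLAzer B/G substrate, added for 2 h at room temperature. Before that, GeneBLAzer AR-UAS-bla GripTite (HEK293) cells had 16 h compound exposure at 37C.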
Assay [8] in a line: qHTS assay to identify small molecule antagonists of the androgen receptor (AR) signaling pathway using the MDA cell line - cell viability counter screen (AID 743041; also: nearly all actives have a fitted effect of over 45% in size). In a few lines: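 MDA-kb2 AR-luc cells (MMTV-luciferase, AR/GR responsive) treated with compounds plus R1881 agonist for 16 h at 37C. CellTiter-Fluor added at 15.5 h; fluorescence read after 30 min in the same wells.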

The target in assay [9] is Androgen receptor (Homo sapiens) (UniProt P10275). Kind of assay: qHTS assay to identify small molecule antagonists of the androgen receptor (AR) signaling pathway using the MDA cell line (AID 743042; also: nearly all actives have a fitted effect of over 55% in size). The method in brief:
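MDA-kb2 breast carcinoma cells carrying MMTV-luciferase (AR/GR responsive) were co-treated with compounds and the agonist R1881 for 16 h at 37C. Inhibition read as ONE-Glo luminescence; CellTiter-Fluor fluorescence measured in parallel for cytotoxicity.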

Assay [10] is described as follows: qHTS assay to identify small molecule antagonists of the thyroid receptor (TR) signaling pathway - cell viability counter screen (AID 743064). Also: nearly all actives have a fitted effect of over 50% in size. In a few lines:
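In-well cytotoxicity read by CellTiter-Fluor (30 min, 37 C) following 23.5 h exposure of GH3 cells bearing a TRE-luciferase sensor. Compounds were added alongside 1 nM (final) T3 to drive TR transactivation.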

Assay [11] concerns thyroid hormone receptor (rat, GH3 cells). As to the kind of experiment: qHTS assay to identify small molecule agonists of the thyroid receptor (TR) signaling pathway (AID 743066; calls by dose curve).
Assay [12] addresses Estrogen receptor (Homo sapiens) (UniProt P03372). Kind of assay: qHTS assay to identify small molecule antagonists of the estrogen receptor alpha (ER-alpha) signaling pathway (AID 743069; active = well fitted curve in the direction sought with a large enough effect in the signal ratio in the repeat runs, not every such curve was filed as active; the % refers to the signal ratio). The method in brief: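 HEK293 ER-alpha-UAS-bla GripTite cells, held overnight in 2% charcoal-stripped FBS, 5,000 cells/well, preincubated 4 h, then compound plus 17beta-estradiol for 18 h at 37C. Beta-lactamase read by LiveBLAzer B/G FRET substrate, 2 h at room temperature.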

Assay [13] in a line: qHTS assay to identify small molecule antagonists of the estrogen receptor alpha (ER-alpha) signaling pathway - cell viability counter screen (AID 743074; calls by dose curve;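 also: HEK293 cells carrying ER-alpha-UAS-bla reporter stimulated with 17beta-estradiol; nearly all actives have a fitted effect of over 45% in size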).
Assay [14] concerns the target Estrogen receptor (Homo sapiens) (UniProt P03372). As to the kind of experiment: qHTS assay to identify small molecule agonists of the estrogen receptor alpha (ER-alpha) signaling pathway (AID 743075; calls by dose curve).
Assay [15] shares this target. As to the kind of experiment: qHTS assay to identify small molecule agonists of the estrogen receptor alpha (ER-alpha) signaling pathway using the BG1 cell line (AID 743079). Also: nearly all actives have a fitted effect of over 20% in size. Conditions: BG1Luc4E2 cells, ERE-luciferase agonist, 22 h.
Assay [16] in a line: qHTS assay to identify small molecule antagonists of the estrogen receptor alpha (ER-alpha) signaling pathway using the BG1 cell line (AID 743080; calls by dose curve;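 also: BG1 cells stimulated with 17beta-estradiol alongside compound; nearly all actives have a fitted effect of over 25% in size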). In a few lines: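 Luminescence from a 4×ERE-luciferase reporter in BG1-Luc-4E2 cells served as read-out. Cells, pre-cultured 5 days in stripped-serum phenol-red-free medium, were exposed to compound with 17beta-estradiol co-stimulation for 21.5 h at 37 C.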

The next assay deals with Aromatase (Homo sapiens) (UniProt P11511). As to the kind of experiment: qHTS assay to identify aromatase inhibitors (AID 743083). Also: nearly all actives have a fitted effect of over 55% in size.
Chain of Aromatase (Homo sapiens) (P11511 whole entry, looked up): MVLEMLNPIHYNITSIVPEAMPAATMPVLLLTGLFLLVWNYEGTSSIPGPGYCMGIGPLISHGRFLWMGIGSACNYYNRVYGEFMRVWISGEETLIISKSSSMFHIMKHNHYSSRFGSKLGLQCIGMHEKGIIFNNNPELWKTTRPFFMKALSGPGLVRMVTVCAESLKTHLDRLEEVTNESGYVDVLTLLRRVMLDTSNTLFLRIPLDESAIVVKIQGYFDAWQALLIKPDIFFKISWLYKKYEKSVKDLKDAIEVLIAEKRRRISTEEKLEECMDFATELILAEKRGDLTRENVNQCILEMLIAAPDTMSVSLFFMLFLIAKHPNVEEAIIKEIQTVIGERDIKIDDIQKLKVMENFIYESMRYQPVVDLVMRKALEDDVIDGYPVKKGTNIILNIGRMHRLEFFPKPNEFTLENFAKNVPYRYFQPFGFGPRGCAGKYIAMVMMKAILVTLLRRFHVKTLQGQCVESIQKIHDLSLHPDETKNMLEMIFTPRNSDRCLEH
A short description of assay [17]: qHTS assay to identify aromatase inhibitors - cell viability counter screen (AID 743084).
Assay [18] in a line: qHTS assay to identify small molecule antagonists of the thyroid receptor (TR) signaling pathway (AID 743065). Also: nearly all actives have a fitted effect of over 55% in size. The method in brief: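 GH3.TRE-Luc rat pituitary cells (two TREs driving luciferase) were dosed with compound, then stimulated with 1 nM T3 (final) for 23.5 h at 37 C. ONE-Glo luminescence was the read-out, with CellTiter-Fluor fluorescence as the cytotoxicity counter-screen.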

Assay [19] in a line: qHTS assay to identify small molecule antagonists of the estrogen receptor alpha (ER-alpha) signaling pathway using the BG1 cell line - cell viability counter screen (AID 743081).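 Also: compound given together with 17beta-estradiol as the ER stimulus; nearly all actives have a fitted effect of over 45% in size.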
% is scaled to controls: 0 for no effect and ±100 for the full control effect.

Chain of Estrogen receptor (Homo sapiens) (P03372 whole entry, looked up): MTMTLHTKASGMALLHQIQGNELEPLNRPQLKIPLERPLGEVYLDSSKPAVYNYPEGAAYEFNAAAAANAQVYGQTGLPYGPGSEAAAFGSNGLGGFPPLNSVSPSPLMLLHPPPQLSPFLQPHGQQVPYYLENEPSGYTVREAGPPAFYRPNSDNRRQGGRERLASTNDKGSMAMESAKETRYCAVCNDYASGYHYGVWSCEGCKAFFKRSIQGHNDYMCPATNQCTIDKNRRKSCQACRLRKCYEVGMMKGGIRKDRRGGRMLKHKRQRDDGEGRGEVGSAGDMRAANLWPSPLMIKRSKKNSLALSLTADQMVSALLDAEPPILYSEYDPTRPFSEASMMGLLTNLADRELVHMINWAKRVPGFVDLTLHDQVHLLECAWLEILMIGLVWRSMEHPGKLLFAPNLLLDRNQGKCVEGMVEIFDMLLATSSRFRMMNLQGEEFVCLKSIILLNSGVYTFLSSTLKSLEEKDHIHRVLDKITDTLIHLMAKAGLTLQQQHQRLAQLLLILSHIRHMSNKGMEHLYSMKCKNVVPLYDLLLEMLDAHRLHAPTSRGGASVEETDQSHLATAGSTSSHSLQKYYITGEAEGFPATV
Chain of Androgen receptor (Homo sapiens) (P10275 whole entry, looked up): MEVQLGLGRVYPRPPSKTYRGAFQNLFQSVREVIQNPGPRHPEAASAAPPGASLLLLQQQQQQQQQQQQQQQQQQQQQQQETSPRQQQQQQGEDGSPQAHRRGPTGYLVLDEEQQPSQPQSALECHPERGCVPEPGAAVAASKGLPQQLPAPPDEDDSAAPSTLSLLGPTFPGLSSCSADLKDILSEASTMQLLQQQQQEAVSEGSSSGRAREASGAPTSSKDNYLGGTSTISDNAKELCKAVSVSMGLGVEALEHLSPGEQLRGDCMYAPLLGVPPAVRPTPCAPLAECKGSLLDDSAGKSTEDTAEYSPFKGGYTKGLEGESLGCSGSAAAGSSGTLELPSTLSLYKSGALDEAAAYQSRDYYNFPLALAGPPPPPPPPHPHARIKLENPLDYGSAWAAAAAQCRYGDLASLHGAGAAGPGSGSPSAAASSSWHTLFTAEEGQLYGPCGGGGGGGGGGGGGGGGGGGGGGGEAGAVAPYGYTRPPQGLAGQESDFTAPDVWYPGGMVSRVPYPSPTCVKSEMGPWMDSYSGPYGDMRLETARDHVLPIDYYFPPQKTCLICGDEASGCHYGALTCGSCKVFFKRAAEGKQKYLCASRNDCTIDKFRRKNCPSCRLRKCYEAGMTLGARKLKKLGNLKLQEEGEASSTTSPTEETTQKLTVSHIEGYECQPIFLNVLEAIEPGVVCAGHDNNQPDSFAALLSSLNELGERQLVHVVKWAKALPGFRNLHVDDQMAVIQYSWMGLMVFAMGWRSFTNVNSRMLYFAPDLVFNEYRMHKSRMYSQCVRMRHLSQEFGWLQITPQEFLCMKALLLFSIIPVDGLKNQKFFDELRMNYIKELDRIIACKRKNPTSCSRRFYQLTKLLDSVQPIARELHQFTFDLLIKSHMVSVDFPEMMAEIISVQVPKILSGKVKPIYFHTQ

As for `CCC1(c2ccccc2)CCC(=O)NC1=O` (centres undefined), the Potency result in assay [1], in assay [2], in [3], in assay [4], in assay [5] and in [6] was “inactive” throughout. The Potency entry in [8], in assay [9], in assay [10], in assay [11], in [12] and in [13] was “inactive” in each case. The Potency result (in assay [14]; in assay [16]; in the assay with Aromatase (Homo sapiens); in assay [17]) was “inactive” throughout. Also, the compound was called inactive in [7]. In addition, in assay [15] (at 70.3 µM (top of the series)), the activation is 2.78%.
Turning to `NC(=O)CS(=O)C(c1ccccc1)c1ccccc1` (centres undefined), the Potency entry in assay [1], in [2], in [3], in assay [4], in assay [5] and in assay [8] was “inactive” in each case. Further, the Potency result in assay [10], in assay [18], in assay [11], in assay [12], in assay [13] and in assay [14] was “inactive” each time. For the same compound, the Potency result (in assay [16]; in assay [19]; with Aromatase (Homo sapiens)) was “inactive” each time. In addition, the activation in [15] (at 70.3 µM (top of the series)) is -2.29%.
Consider `O=C(O)CBr`, for which the Potency result in assay [1], in assay [2], in [3], in assay [4], in [5] and in [8] was “inactive” throughout. In addition, the Potency entry (in assay [10]; in assay [18]; in assay [11]; in [13]; in [19]; with Aromatase (Homo sapiens)) was “inactive” each time. In addition, the Potency entry in [17] is “inactive”.
Take `C[C@H](CN1CCOCC1)C(C(=O)N1CCCC1)(c1ccccc1)c1ccccc1`: the Potency entry in assay [1], in [5], in assay [8], in assay [9], in assay [11] and in assay [12] was “inactive” in each case. The Potency result (in [14]; in assay [16]; in the assay with Aromatase (Homo sapiens); in assay [17]) was “inactive” throughout. For the same compound, the results for the Potency in [2], in [3] and in [4] were 33.2 µM (active), 37.3 µM (active) and 59.1 µM (active), respectively. For the same compound, the compound was called inactive in assay [7]. The activation in [15] (at 95 µM (top of the series)) is -2.63%.
For the compound `CC(C)[N+](C)(CCC(C(N)=O)(c1ccccc1)c1ccccc1)C(C)C`, the Potency result in [1], in [2], in assay [3], in assay [4], in assay [5] and in [8] was “inactive” in each case. Further, the Potency entry in [10], in [18], in assay [11], in [12], in [13] and in [14] was “inactive” throughout. The Potency entry (in assay [16]; in assay [19]; in the assay with Aromatase (Homo sapiens); in assay [17]) was “inactive” in each case. Also, in assay [15] (at 32.5 µM (top of the series)), the activation is 1.94%.
As to `ClCCCCCCCl`, the Potency entry in assay [1], in [2], in [3], in [4], in [5] and in assay [8] was “inactive” in each case. In addition, the Potency result (in [10]; in assay [18]; in [11]; in [13]; in [19]; in the assay with Aromatase (Homo sapiens)) was “inactive” each time. Moreover, the Potency result in assay [17] was “inactive”.
Take `CCCN1CCC[C@@H]2Cc3nc(N)ncc3C[C@H]21`: the Potency result in [1], in assay [2], in assay [3], in assay [4], in [5] and in [8] was “inactive” in each case. The Potency result in assay [10], in assay [18], in assay [11], in [12], in [13] and in assay [14] was “inactive” in each case. In addition, the Potency result (in [16]; in [19]; with Aromatase (Homo sapiens); in [17]) was “inactive” each time. For the same compound, the activation in assay [15] (at 70.3 µM (top of the series)) is -11.9%.
With `CN(C)C(=O)Oc1cc(OC(=O)N(C)C)cc(C(O)CNC(C)(C)C)c1` (centres undefined), the Potency result in assay [1], in [2], in [3], in assay [4], in assay [5] and in assay [6] was “inactive” each time. Further, the Potency entry in assay [8], in assay [9], in [10], in assay [18], in [11] and in assay [12] was “inactive” throughout. Besides, the Potency result (in [13]; in assay [14]; in assay [16]; in assay [19]; with Aromatase (Homo sapiens); in assay [17]) was “inactive” in each case. Also, the compound was classed as inactive in [7]. Further, in assay [15] (at 32.5 µM (top of the series)), the activation was -8.21%.

For the origin of these results see PubChem BioAssay (Tox21).
